High-throughput results from PubChem.
HP1b chromo inh = inhibitors of HP1-beta chromodomain binding to methylated histone tails; P83916; AlphaScreen HP1-beta / biotin-H3K9me3 peptide binding; Potency, µM (titrated, usually from 114 µM), without a hit: top-dose activity change, negative = inhibition, hits mostly inhibitors; actives 0.56% (n = 390,000); also: potency is read from the fitted curve at half-maximal effect; nearly all actives have a fitted effect of over 70% in size
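HP1-beta protein (50 nM final) preincubated 30 min at room temperature with biotinylated H3(1-18)K9me3 peptide (50 nM) in PBS pH 7.4, 0.01% Tween-20, then compound added for 30 min. AlphaScreen streptavidin donor/nickel chelate acceptor beads (10 ug/mL final), 30 min dark, luminescence read.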
JMJD2A Tudor inh = blocks the human JMJD2A Tudor domain; O75164; AlphaScreen JMJD2A-Tudor / H3K4me3 peptide binding; Potency, µM (series often up to 114 µM), inactives show top-dose activity change, negative = inhibition, actives largely listed as inhibitors; actives 4.4% (n = 390,000); also: potency is read from the fitted curve at half-maximal effect; % is scaled to controls: 0 for no effect and ±100 for the full control effect; nearly all actives have a fitted effect of over 50% in size
Six1-Eya2 inh = inhibitors of human Six1/Eya2 interaction; activity change, % (concentration not given with the values); actives 0.56% (n = 360,000); AlphaScreen GST-Six1/His-Eya2 binding, biochemical; active compounds read low; Q15475+O00167; in the data active = activity change below about -65%; inconclusive = mostly about -30% to -63%; also: % is scaled to controls: 0 for no effect and ±100 for the full control effect
Target sequence (O00167 whole entry, looked up): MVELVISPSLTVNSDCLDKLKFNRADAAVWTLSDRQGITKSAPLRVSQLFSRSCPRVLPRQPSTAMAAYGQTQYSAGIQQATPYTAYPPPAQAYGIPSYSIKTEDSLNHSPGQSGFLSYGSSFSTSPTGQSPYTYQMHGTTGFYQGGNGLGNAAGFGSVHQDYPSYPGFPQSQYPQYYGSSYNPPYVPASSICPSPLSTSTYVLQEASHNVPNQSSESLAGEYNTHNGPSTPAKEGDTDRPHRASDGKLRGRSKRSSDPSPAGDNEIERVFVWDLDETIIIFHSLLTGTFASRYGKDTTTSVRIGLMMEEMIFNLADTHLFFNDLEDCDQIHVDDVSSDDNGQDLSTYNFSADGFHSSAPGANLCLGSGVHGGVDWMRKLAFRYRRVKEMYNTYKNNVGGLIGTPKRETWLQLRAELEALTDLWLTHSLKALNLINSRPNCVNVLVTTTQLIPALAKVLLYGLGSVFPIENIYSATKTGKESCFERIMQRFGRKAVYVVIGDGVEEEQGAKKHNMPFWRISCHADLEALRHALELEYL
Target sequence (Q15475 whole entry, looked up): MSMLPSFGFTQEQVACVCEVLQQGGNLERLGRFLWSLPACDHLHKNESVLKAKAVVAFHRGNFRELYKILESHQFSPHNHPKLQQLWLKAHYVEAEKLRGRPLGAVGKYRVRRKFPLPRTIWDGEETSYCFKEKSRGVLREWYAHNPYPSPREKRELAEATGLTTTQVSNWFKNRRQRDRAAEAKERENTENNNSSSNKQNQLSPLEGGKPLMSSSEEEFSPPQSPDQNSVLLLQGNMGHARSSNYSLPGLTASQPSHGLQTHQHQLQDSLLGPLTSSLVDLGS
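AlphaScreen luminescence read after one hour at 37 °C in darkness. Pin-transferred compounds met GST-Six1 and His-Eya2 protein (5X stock 250 nM/500 nM) plus glutathione donor and Ni-chelate acceptor beads (5X, 50 ug/mL).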
BAZ2B block = BAZ2B (human) inhibition; Potency, µM (doses to about 114 µM), without a hit: at the highest dose activity change, negative = inhibition, actives largely listed as inhibitors; Q9UIF8; AlphaScreen BAZ2B-H3K14Ac peptide displacement; actives 4.4% (n = 360,000); also: potency is read from the fitted curve at half-maximal effect; % is scaled to controls: 0 for no effect and ±100 for the full control effect; nearly all actives have a fitted effect of over 60% in size
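Complex of BAZ2B and biotin-H3K14Ac (50 nM apiece) forms over 30 min at RT, then faces library compounds up to 110 uM for another 30 min; AlphaScreen beads added, 20 min dark incubation, luminescence read.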
CtBP-E1A blk = blocks the CtBP interaction with E1A. AID 651724. AlphaScreen GST-E1A/His-CtBP binding, 1536-well; active compounds read low. actives 0.49% (n = 340,000). activity change, % (test concentration not listed); in the data active = activity change below about -65%; inconclusive = mostly about -30% to -63%; also: % is scaled to controls: 0 for no effect and ±100 for the full control effect
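GST-E1A and His-tagged CtBP (125 nM each as 5X stock) were preincubated with pin-transferred compound for 2 h at 37 °C in the dark, then glutathione donor and nickel acceptor beads were added for 1 h before AlphaScreen reading.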
G9a inh = blocks human histone lysine methyltransferase G9a; G9a H3K9 monomethylation, AlphaScreen, 2 h; Potency, µM (doses to about 102 µM), inactives show at the highest dose activity, negative = inhibition, most hits filed as inhibitors; actives 8.8% (n = 350,000); also: potency is read from the fitted curve at half-maximal effect; % is scaled to controls: 0 for no effect and ±100 for the full control effect; nearly all actives have a fitted effect of over 75% in size
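Methyltransferase reactions run at room temperature for 2 h (20 nM enzyme, 500 nM biotin-H3K9 peptide, 20 uM SAM) after a 15 min compound preincubation; product detected by AlphaScreen beads and anti-H3K9me1 antibody.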
Numbers without * were called inactive; ! = a repeat was not active; [ ] = remark or other dose. Most compounds without a hit are left out; they make up all but 10% or so of the library. Unless noted, calls follow the shape of the dose curve; as a rule, active = well fitted inhibition curve with a large enough effect; inconclusive = small, poorly fitted or top-dose-only effect; inactive = no such curve, though single readings can be large or run the other way.

Results for COc1cccc(Nc2nc(-c3ccc(O)cc3)cs2)c1 ?
HP1b chromo inh: -9%; JMJD2A Tudor inh: inconclusive; Six1-Eya2 inh: -2; BAZ2B block: inconclusive; CtBP-E1A blk: 19; G9a inh: 50µM*

What do the screens show for `COc1ccc(-c2csc(NC(=S)NC(=O)c3cccs3)n2)cc1OC`?
HP1b chromo inh: -5%; JMJD2A Tudor inh: -34%; Six1-Eya2 inh: inconclusive; BAZ2B block: inconclusive; CtBP-E1A blk: inconclusive; G9a inh: 32µM*

What do the screens show for `COC(=O)c1c(C)sc(-c2c(-c3cccc(Cl)c3)[nH]c3c2c(=O)[nH]c(=O)n3C)c1O`?
HP1b chromo inh: -3%; JMJD2A Tudor inh: -30%; BAZ2B block: inconclusive; G9a inh: -7%[59 µM]

Results for CCOC(=O)c1c(C)oc2ncnc(Nc3ccc(F)cc3Cl)c12 ?
HP1b chromo inh: 32%; JMJD2A Tudor inh: -17%; BAZ2B block: 14%[57.1 µM]; G9a inh: -25%[59 µM]

Results for Cc1ccc(C)c(OCC(=O)NC(Cc2c[nH]c3ccccc23)C(=O)O)c1 (configuration not stated) ?
HP1b chromo inh: 27%; JMJD2A Tudor inh: -12%; Six1-Eya2 inh: -15; BAZ2B block: inconclusive; CtBP-E1A blk: 1

How did COc1cccc(Cn2c(=O)n(-c3cccc(Cl)c3)c(=O)c3c4c(sc32)CN(C(C)=O)CC4)c1 do in these assays?
HP1b chromo inh: 28%; JMJD2A Tudor inh: -14%; BAZ2B block: -23%; G9a inh: -7%[59 µM]

How did S=C(Nc1ccc(Nc2ccccc2)cc1)Nc1ccccn1 do in these assays?
HP1b chromo inh: inconclusive; JMJD2A Tudor inh: 20µM*; Six1-Eya2 inh: inconclusive; BAZ2B block: 16µM*; CtBP-E1A blk: inconclusive; G9a inh: 10µM*

How did CCOc1ccc(-c2ccc(SCC(=O)Nc3nnc(CC)s3)nn2)cc1 do in these assays?
HP1b chromo inh: 10%; JMJD2A Tudor inh: -18%; Six1-Eya2 inh: -11; BAZ2B block: -2%; CtBP-E1A blk: 11; G9a inh: 28µM*

Results for CCCN(CCC)S(=O)(=O)c1ccc(C(=O)Nc2nnc(COC)o2)cc1 ?
HP1b chromo inh: 49%; JMJD2A Tudor inh: 3%; Six1-Eya2 inh: -2; BAZ2B block: inconclusive; G9a inh: 26%

Results for O=C(NNc1ccc([N+](=O)[O-])cc1)c1ccco1 ?
HP1b chromo inh: 11%; JMJD2A Tudor inh: -4%; Six1-Eya2 inh: 9; BAZ2B block: -11%; CtBP-E1A blk: 4; G9a inh: 45µM*

Results for O=C(Nc1ccccc1Br)C1CCCN(S(=O)(=O)c2cccc3nsnc23)C1 (configuration not stated) ?
HP1b chromo inh: 4%; JMJD2A Tudor inh: -17%; G9a inh: inconclusive

Results for COCCNC(=O)c1ccc(Cn2c(=S)[nH]c3cc4c(cc3c2=O)OCO4)cc1 ?
HP1b chromo inh: 38%; JMJD2A Tudor inh: 28µM*; Six1-Eya2 inh: 7; BAZ2B block: -29%; CtBP-E1A blk: 3; G9a inh: inconclusive

How did Fc1ccc(-c2nnc(CN3CCN(c4ccccn4)CC3)o2)cc1 do in these assays?
HP1b chromo inh: 22%; JMJD2A Tudor inh: -1%; BAZ2B block: -13%; G9a inh: 0%[59 µM]

Results for Cc1ccc2c(c1)c1c(c(=O)n(-c3cccc(Cl)c3)c(=O)n1C)n2C ?
HP1b chromo inh: -1%; JMJD2A Tudor inh: -8%; BAZ2B block: -4%; G9a inh: 2%[59 µM]

Results for O=C(NC(Cc1ccccc1)C(=O)N1CCN(c2ccccc2O)CC1)c1ccccc1 (configuration not stated) ?
HP1b chromo inh: 25%; JMJD2A Tudor inh: -26%; Six1-Eya2 inh: -14; BAZ2B block: -22%; CtBP-E1A blk: 0; G9a inh: 50µM*

Results for CCc1ccccc1Nc1nc2ccccc2n2cnnc12 ?
HP1b chromo inh: 56%; JMJD2A Tudor inh: 0%; BAZ2B block: 3%; G9a inh: 6%[59 µM]

Results for CC(C)C(=O)Nc1sc2c(c1C(N)=O)CCN(Cc1ccccc1)C2 ?
HP1b chromo inh: 18%; JMJD2A Tudor inh: -17%; Six1-Eya2 inh: 1; BAZ2B block: 4%; CtBP-E1A blk: 2; G9a inh: 71µM*

How did COCCNc1nnc(SCC(=O)NC(=O)c2ccccc2)s1 do in these assays?
HP1b chromo inh: 35%; JMJD2A Tudor inh: -11%; Six1-Eya2 inh: 5; BAZ2B block: 7%; CtBP-E1A blk: 4; G9a inh: 50µM*

Results for COc1ccc(CN(C)S(=O)(=O)c2nnc(NC(=O)C(C)C)s2)cc1OC ?
HP1b chromo inh: 49%; JMJD2A Tudor inh: 1%; BAZ2B block: 0%; G9a inh: inconclusive

What do the screens show for `c1ccc(COc2ccc(OCCCN3CCCC3)cc2)cc1`?
HP1b chromo inh: -9%; JMJD2A Tudor inh: 20µM*; Six1-Eya2 inh: -7; BAZ2B block: 50µM*; CtBP-E1A blk: -6; G9a inh: 6.3µM*

How did CN(C)c1ccc(NC(=O)c2cn(-c3ccccc3)nc2-c2cccs2)cc1 do in these assays?
HP1b chromo inh: inconclusive; JMJD2A Tudor inh: 14µM*; Six1-Eya2 inh: inconclusive; BAZ2B block: 35µM*; CtBP-E1A blk: inconclusive; G9a inh: 10µM*

How did COc1ccc(-c2nc3ccccc3s2)cc1NC(=O)c1cccc([N+](=O)[O-])c1C do in these assays?
HP1b chromo inh: 20%; JMJD2A Tudor inh: -9%; BAZ2B block: -11%; G9a inh: 13%[59 µM]

Results for Cc1nn(C(=O)C2CC2)c(C)c1Sc1ccc(Cl)cc1 ?
HP1b chromo inh: 154%; JMJD2A Tudor inh: 133%; Six1-Eya2 inh: 44; BAZ2B block: 87%; CtBP-E1A blk: 38; G9a inh: 44%[59 µM]

Results for COc1ccccc1NC(=O)c1nn(C)c2c1CS(=O)(=O)c1ccccc1-2 ?
HP1b chromo inh: 46%; JMJD2A Tudor inh: 7%; BAZ2B block: -2%; G9a inh: 1%[59 µM]
